The source made the active and inactive calls.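 Rule for the calls, unless noted: active = inhibition at or above 50% at 10 µM; inactive = inhibition below 50%.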 Where a SMILES comes first, the peptide text is derived from it. The star is where a group is joined. Boc = CC(C)(C)OC(=O)*
Tests used:
[1] = inhibitors of TNFa-induced NFkB p65 translocation, primary screen, imaging, HUVEC, MLSMR starter and 10KST1 sets (AID 438;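 active = inhibition above 20% together with a positive visual image hit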;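 note: compound added about 3h40 before a 20 min TNFalpha stimulation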;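 for inhibition: signal is the nuclear over cytoplasmic p65 intensity ratio per well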); conditions: HUVEC TNFa-induced p65 nuclear translocation; cell count: measured here: nuclei count (cytotoxicity indicator), at 2.08 µM; inhibition: at 2 µM, stronger effect = higher value, 0% TNFa-plus-vehicle, 100% no-TNFa wells
[2] = inhibitors of mutant huntingtin aggregation, primary screen, imaging, exon1htt(103Q)mCFP cells, high-content imaging (AID 483;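 active = visual image review flags a hit and inhibition of aggregation exceeds 20%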;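 note: compound exposure lasted 3 days before fixation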;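 for nuclei count: percent of the per-plate median nuclei count of sample wells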); conditions: exon1htt(103Q)mCFP cell line, aggregate imaging, at 2 µM; inhibition of aggregation: stronger effect = higher value; nuclei count: measured here: cell count, toxicity
[3] = inhibitors of E-selectin induction by TNFa, primary screen, imaging, HUVEC, immunofluorescence, MLSMR starter and 10KST1 sets (AID 487;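 active = visually confirmed hit in the image check and inhibition above 20%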;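 for inhibition: signal is fraction of cell area covered by stained E-selectin grains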;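 for nuclei count: 100% = median nuclei count of all wells on the same plate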); conditions: HUVEC TNFalpha-induced E-selectin immunofluorescence imaging, at 2 µM; inhibition: stronger effect = higher value; nuclei count: measured here: cell number, toxicity
[4] = target: Voltage-gated potassium channel subunit beta-2 (Rattus norvegicus) (UniProt P62483); assay: KvBeta enzyme negative modulators, primary screen, biochemical, NADPH fluorescence (AID 622;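 active = fluorescence slope higher than the sample average by over 3 SD, cut at about -0.22 in these data, passing the limit was not always enough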;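 note: slope of raw intensity against log time taken from 70 to 1610 s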); conditions: recombinant KvBeta, 4-cyanobenzaldehyde reduction, at 10 µM, stronger effect = higher value
[5] = target: Voltage-gated potassium channel subunit beta-2 (Rattus norvegicus) (UniProt P62483); assay: KvBeta positive modulators, primary screen, biochemical, NADPH fluorescence (AID 623;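 active = NADPH fluorescence slope more negative than the mean of all samples by about 3 SD, 99.7% confidence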;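 note: fluorescence intensity change per second fitted from 20 to 320 s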); conditions: Recombinant KvBeta, NADPH fluorescence decrease slope, 10 min; at 10 µM; stronger effect = lower value
[6] = target: Alpha-2C adrenergic receptor (Homo sapiens) (UniProt P18825); assay: modulators of alpha2C/GIRK thallium flux, primary screen, cell-based, HEK293 alpha2C/GIRK1/2 (AID 624;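 active = fluorescence slope after compound addition differing from the mean of all screened samples at 99.7% confidence, in either direction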;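 note: slope of fluorescence ratio to pre-addition baseline per second over 15 to 24 s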); conditions: thallium flux BTC fluorescence, at 10 µM, actives lie on both sides
[7] = inhibitors of Sendai virus-induced IRF3 signaling, primary screen, TLR/RLR signaling modifier project, cell-based, Sendai virus stimulus, luciferase, 10K MLSCN set (AID 602276); conditions: HEK293 RL24 IRF3 luciferase reporter, at 10 µM, stronger effect = higher value;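 note: firefly luciferase from ISG56 promoter only with Renilla not read in this screen; 0% = Sendai virus plus DMSO and 100% = medium plus DMSO without virus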
[8] = inhibitors of poly I:C-induced TLR3 signaling, primary screen, cell-based, poly I:C stimulus, luciferase, 10K MLSCN set (AID 602277;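 active = inhibition of the reporter signal at or above 50%; inactive = inhibition below 50%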); conditions: HEK293-TLR3 RL24 IRF3 luciferase reporter, at 10 µM, stronger effect = higher value

Sequence of Alpha-2C adrenergic receptor (Homo sapiens) (P18825 whole entry, looked up): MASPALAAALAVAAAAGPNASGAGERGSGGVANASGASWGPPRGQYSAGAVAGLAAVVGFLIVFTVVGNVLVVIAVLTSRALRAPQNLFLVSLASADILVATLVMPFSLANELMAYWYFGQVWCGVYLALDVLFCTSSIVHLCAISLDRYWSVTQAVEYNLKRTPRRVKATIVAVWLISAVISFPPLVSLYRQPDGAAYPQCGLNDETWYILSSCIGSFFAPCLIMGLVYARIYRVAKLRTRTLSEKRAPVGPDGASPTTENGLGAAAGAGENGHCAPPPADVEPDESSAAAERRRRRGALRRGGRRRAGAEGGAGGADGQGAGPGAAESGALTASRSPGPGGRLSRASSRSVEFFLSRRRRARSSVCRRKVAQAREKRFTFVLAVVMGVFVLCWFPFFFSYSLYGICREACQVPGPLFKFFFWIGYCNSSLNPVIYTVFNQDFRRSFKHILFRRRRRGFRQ
Sequence of Voltage-gated potassium channel subunit beta-2 (Rattus norvegicus) (P62483 whole entry, looked up): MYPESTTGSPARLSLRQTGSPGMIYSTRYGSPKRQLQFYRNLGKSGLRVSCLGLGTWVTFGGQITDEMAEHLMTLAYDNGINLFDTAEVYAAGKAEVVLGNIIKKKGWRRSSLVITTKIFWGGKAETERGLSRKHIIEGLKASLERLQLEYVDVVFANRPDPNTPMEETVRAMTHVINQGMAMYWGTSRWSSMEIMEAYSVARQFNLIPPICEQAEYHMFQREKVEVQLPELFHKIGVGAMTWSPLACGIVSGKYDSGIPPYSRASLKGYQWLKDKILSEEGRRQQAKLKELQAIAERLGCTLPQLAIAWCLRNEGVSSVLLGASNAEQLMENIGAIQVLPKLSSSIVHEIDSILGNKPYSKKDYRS

Compound | cell count [1] | inhibition [1] | inhibition of aggregation [2] | nuclei count [2] | inhibition [3] | nuclei count [3] | fluorescence slope [4] | NADPH fluorescence slope [5] | slope [6] | inhibition [7] | inhibition [8]
Cc1ccc(C)c(S(=O)(=O)n2cnc3ccccc32)c1 | 262 | -5.9% (inactive) | 17.8% (inactive) | 79.3% | -42.5% (inactive) | 108% | -0.463 (inactive) | 2.3e-05 (inactive) | 0.00359 (inactive) | 14.5% (inactive) | 27.4% (inactive)
CCOC(=O)N1CCN(C(=O)COc2ccc(S(=O)(=O)NC(C)C)cc2)CC1 | 623 | 6.2% (inactive) | -5.3% (inactive) | 110% | 11.5% (inactive) | 115% | -0.548 (inactive) | -3.6e-05 (inactive) | 0.00507 (inactive) | 10.8% (inactive) | 24.1% (inactive)
CCC1Oc2ccc(C)cc2N(CC(=O)N(Cc2cccnc2)Cc2ccc(C)o2)C1=O (stereo not drawn) | 685 | -5.5% (inactive) | 13.1% (inactive) | 93.4% | -9.6% (inactive) | 103% | -0.599 (inactive) | -5e-05 (inactive) | 0.00383 (inactive) | 17.7% (inactive) | 24.3% (inactive)
O=c1[nH]cnc2c1C1(CCCC1)Cc1ccccc1-2 | 381 | -10.6% (inactive) | 19.5% (inactive) | 87% | -22.8% (inactive) | 110% | -0.274 (inactive) | -1.9e-05 (inactive) | 0.00586 (inactive) | 9.37% (inactive) | 35.4% (inactive)
CCC(C)C(NC(=O)OC(C)(C)C)C(=O)NC(CC(C)C)C(N)=O (stereo not drawn) (Boc-Ile-Leu-NH2; configuration not given here) | 399 | 1.3% (inactive) | 7.1% (inactive) | 88.9% | 56.6% (inactive) | 89.8% | -0.516 (inactive) | -6.5e-05 (inactive) | 0.00654 (inactive) | -6.01% (inactive) | 10.9% (inactive)
O=C1CCCc2nc(N3CCCCC3)sc21 | 629 | -15.2% (inactive) | -20.4% (inactive) | 108% | -13.1% (inactive) | 86.9% | -0.424 (inactive) | -4.5e-05 (inactive) | 0.00423 (inactive) | -57.2% (inactive) | -85.2% (inactive)
COc1cc(NC(=O)CSCc2cnn(-c3ccccc3)c2-n2cccc2)cc(OC)c1 | 662 | 6.1% (inactive) | 9.3% (inactive) | 97.9% | -32% (inactive) | 98.1% | -0.315 (inactive) | -7.1e-05 (inactive) | 0.00868 (inactive) | 15.7% (inactive) | 11.2% (inactive)
Cc1nn(-c2ccccc2)c(C)c1/C=N/O | 739 | -3.9% (inactive) | -3.1% (inactive) | 93.7% | 25% (inactive) | 94.2% | -0.446 (inactive) | 2.9e-05 (inactive) | 0.00603 (inactive) | -8.9% (inactive) | -14.8% (inactive)
